About 8,800 targets were measured; listed, in parts, are those with a hit and a random draw of the rest. About 0.5% of all pairs of compound and target were hits.
How the values were obtained:
Assay in all cases: log2 fold change, soluble protein after heating vs DMSO (PISA); higher = thermal stabilisation; K562 lysate, 10 uM; active = over 0.2 and 3.5 SD of the protein, either way, in both replicates (recomputed)
lapatinib = compound: CS(=O)(=O)CCNCc1ccc(-c2ccc3ncnc(Nc4ccc(OCc5cccc(F)c5)c(Cl)c4)c3c2)o1 [lapatinib]
Outline: (§1)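 To prepare the extract, K562 pellets were dounce-homogenised in PBS pH 7.4 with 1 mM MgCl2, giving crude material at 1 mg/mL protein. This was treated with 10 μM compound for 30 min, then heated in aliquots for 3 min over 48°C-58°C before pooling and addition of NP-40 to 0.5% at 4°C. Centrifugation at 21,000xg for 90 min left soluble protein in the supernatant, which TMTpro 16plex LC-MS/MS quantified with equalised channel sums. Results are log-two fold changes in thermal stability compared with solvent controls, from duplicates.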

pictilisib = compound: CS(=O)(=O)N1CCN(Cc2cc3nc(-c4cccc5[nH]ncc45)nc(N4CCOCC4)c3s2)CC1 [pictilisib]
Outline: as §1

crizotinib = compound: C[C@@H](Oc1cc(-c2cnn(C3CCNCC3)c2)cnc1N)c1c(Cl)ccc(F)c1Cl [crizotinib]
Outline: as §1

[1] = compound: C[C@H](C1=CC=C(C=C1)C(=O)NC2=C3C=CNC3=NC=C2)N
Outline: as §1

duvelisib = compound: C[C@H](Nc1ncnc2nc[nH]c12)c1cc2cccc(Cl)c2c(=O)n1-c1ccccc1 [duvelisib]
Outline: as §1

gandotinib = compound: Cc1cc(Nc2cc(CN3CCOCC3)c3nc(C)c(Cc4ccc(Cl)cc4F)n3n2)n[nH]1 [gandotinib]
Outline: as §1

tozasertib = compound: Cc1cc(Nc2cc(N3CCN(C)CC3)nc(Sc3ccc(NC(=O)C4CC4)cc3)n2)n[nH]1 [tozasertib]
Outline: as §1

doramapimod = compound: Cc1ccc(-n2nc(C(C)(C)C)cc2NC(=O)Nc2ccc(OCCN3CCOCC3)c3ccccc23)cc1 [doramapimod]
Outline: as §1

bafetinib = compound: Cc1ccc(NC(=O)c2ccc(CN3CC[C@H](N(C)C)C3)c(C(F)(F)F)c2)cc1Nc1nccc(-c2cncnc2)n1 [bafetinib]
Outline: as §1

[2] = compound: Cc1cccc(CC(=O)N2CCc3c2ccc(-c2cn(C)c4ncnc(N)c24)c3F)n1
Outline: as §1

nilotinib = compound: Cc1cn(-c2cc(NC(=O)c3ccc(C)c(Nc4nccc(-c5cccnc5)n4)c3)cc(C(F)(F)F)c2)cn1 [nilotinib]
Outline: as §1

[3] = compound: Cc1nc(Nc2n[nH]c3c2CN(C(=O)N[C@H](CN(C)C)c2ccccc2)C3(C)C)c2sccc2n1
Outline: as §1

dasatinib = compound: Cc1nc(Nc2ncc(C(=O)Nc3c(C)cccc3Cl)s2)cc(N2CCN(CCO)CC2)n1 [dasatinib]
Outline: as §1

[4] = compound: Cc1ncc(-c2ccnc(Nc3ccc(S(C)(=O)=O)cc3)n2)n1C(C)C
Outline: as §1

[5] = compound: Cn1cc(-c2ccc3c(c2)CCN3C(=O)Cc2cccc(C(F)(F)F)c2)c2c(N)ncnc21
Outline: as §1

quisinostat = compound: Cn1cc(CNCC2CCN(c3ncc(C(=O)NO)cn3)CC2)c2ccccc21 [quisinostat]
Outline: as §1

tipifarnib = compound: Cn1cncc1[C@@](N)(c1ccc(Cl)cc1)c1ccc2c(c1)c(-c1cccc(Cl)c1)cc(=O)n2C [tipifarnib]
Outline: as §1

[6] = compound: NC(=O)Nc1cc(-c2cccc(F)c2)sc1C(=O)N[C@H]1CCCNC1
Outline: as §1

[7] = compound: NC(=O)c1cnc(N[C@@H]2CCCC[C@@H]2N)nc1Nc1cccc(-n2nccn2)c1
Outline: as §1

[8] = compound: NC1(c2ccc(-c3nc4ccn5c(=O)[nH]nc5c4cc3-c3ccccc3)cc2)CCC1
Outline: as §1

Measured: log2 fold change

HSPA14 (UniProt Q0VDF9)
Sequence of UniProt Q0VDF9 (Q0VDF9 whole entry, looked up): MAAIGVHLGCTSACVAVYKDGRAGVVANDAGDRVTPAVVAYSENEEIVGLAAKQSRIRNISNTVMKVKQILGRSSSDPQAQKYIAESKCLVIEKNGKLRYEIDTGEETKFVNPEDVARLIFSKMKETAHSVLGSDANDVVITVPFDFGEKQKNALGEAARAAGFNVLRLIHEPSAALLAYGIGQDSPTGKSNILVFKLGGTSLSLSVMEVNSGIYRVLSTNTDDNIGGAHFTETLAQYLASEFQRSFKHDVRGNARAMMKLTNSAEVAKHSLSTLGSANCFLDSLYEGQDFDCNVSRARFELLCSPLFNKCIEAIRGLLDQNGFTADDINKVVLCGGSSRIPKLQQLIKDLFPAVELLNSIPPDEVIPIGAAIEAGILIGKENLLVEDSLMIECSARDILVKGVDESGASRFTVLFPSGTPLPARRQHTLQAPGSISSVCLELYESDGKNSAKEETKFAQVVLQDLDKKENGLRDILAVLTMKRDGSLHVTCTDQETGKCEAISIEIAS
inactive: lapatinib -0.016 | pictilisib 0.023 | crizotinib -0.02 | [1] -0.038 | duvelisib 0.007 | gandotinib -0.039 | tozasertib 0.018 | doramapimod 0.003 | bafetinib -0.026 | [2] 0.037 | nilotinib -0.032 | [3] -0.001 | dasatinib -0.018 | [4] 0.009 | [5] 0.034 | quisinostat -0.026 | tipifarnib 0.021 | [6] 0.037 | [7] 0.001 | [8] -0.025

HNRNPL (UniProt P14866)
Sequence of UniProt P14866 (P14866 whole entry, looked up): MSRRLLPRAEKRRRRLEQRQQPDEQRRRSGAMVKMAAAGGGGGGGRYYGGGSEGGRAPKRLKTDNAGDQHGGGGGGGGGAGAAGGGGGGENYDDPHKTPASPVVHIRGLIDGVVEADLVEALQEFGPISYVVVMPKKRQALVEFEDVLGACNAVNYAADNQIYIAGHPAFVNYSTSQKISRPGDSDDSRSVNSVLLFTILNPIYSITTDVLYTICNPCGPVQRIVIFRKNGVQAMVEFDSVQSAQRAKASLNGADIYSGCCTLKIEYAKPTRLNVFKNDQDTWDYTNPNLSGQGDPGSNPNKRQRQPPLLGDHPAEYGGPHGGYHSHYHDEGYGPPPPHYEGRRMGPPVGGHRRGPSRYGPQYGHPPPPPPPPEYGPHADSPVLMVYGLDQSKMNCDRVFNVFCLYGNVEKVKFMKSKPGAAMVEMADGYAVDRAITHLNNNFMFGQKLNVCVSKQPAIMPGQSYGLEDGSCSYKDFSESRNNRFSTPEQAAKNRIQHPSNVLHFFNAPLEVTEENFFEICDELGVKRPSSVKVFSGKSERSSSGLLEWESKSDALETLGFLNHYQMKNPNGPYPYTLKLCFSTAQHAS
inactive: lapatinib 0.005 | pictilisib -0.02 | crizotinib -0.042 | [1] 0.018 | duvelisib 0.03 | gandotinib -0.081 | tozasertib -0.011 | doramapimod -0.018 | bafetinib 0.004 | [2] -0.016 | nilotinib -0.011 | [3] -0.015 | dasatinib -0.036 | [4] 0.013 | [5] 0.068 | quisinostat -0.07 | tipifarnib 0.012 | [6] 0.042 | [7] -0.001 | [8] 0.022

GOLGA6B (UniProt A6NDN3)
Sequence of UniProt A6NDN3 (A6NDN3 whole entry, looked up): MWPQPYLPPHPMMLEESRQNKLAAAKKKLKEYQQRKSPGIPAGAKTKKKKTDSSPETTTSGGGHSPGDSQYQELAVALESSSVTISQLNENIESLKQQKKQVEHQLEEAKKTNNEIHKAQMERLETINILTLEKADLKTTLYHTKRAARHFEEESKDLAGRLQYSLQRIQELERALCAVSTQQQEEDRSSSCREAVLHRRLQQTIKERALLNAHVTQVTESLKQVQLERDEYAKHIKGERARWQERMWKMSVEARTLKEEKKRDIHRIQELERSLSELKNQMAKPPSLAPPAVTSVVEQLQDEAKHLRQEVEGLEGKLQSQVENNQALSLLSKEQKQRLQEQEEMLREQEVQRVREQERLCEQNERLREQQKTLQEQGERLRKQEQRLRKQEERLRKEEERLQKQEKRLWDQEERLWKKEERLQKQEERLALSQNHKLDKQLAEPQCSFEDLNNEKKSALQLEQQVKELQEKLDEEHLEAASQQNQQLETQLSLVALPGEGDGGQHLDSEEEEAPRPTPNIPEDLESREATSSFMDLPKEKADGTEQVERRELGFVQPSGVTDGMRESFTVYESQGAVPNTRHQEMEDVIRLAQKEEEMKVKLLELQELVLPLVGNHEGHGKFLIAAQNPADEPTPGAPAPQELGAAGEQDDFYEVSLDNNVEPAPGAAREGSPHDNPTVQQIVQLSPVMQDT
inactive: lapatinib -0.105 | pictilisib -0.061 | crizotinib -0.193 | [1] -0.105 | duvelisib 0.121 | gandotinib 0.109 | tozasertib 0.027 | doramapimod -0.381 | bafetinib -0.04 | [2] 0 | nilotinib 0.039 | [3] -0.102 | dasatinib 0.009 | [4] -0.075 | [5] 0.161 | quisinostat -0.355 | tipifarnib 0.051 | [6] 0.106 | [7] -0.008 | [8] -0.082

GTF3C3 (UniProt Q9Y5Q9)
Sequence of UniProt Q9Y5Q9 (Q9Y5Q9 whole entry, looked up): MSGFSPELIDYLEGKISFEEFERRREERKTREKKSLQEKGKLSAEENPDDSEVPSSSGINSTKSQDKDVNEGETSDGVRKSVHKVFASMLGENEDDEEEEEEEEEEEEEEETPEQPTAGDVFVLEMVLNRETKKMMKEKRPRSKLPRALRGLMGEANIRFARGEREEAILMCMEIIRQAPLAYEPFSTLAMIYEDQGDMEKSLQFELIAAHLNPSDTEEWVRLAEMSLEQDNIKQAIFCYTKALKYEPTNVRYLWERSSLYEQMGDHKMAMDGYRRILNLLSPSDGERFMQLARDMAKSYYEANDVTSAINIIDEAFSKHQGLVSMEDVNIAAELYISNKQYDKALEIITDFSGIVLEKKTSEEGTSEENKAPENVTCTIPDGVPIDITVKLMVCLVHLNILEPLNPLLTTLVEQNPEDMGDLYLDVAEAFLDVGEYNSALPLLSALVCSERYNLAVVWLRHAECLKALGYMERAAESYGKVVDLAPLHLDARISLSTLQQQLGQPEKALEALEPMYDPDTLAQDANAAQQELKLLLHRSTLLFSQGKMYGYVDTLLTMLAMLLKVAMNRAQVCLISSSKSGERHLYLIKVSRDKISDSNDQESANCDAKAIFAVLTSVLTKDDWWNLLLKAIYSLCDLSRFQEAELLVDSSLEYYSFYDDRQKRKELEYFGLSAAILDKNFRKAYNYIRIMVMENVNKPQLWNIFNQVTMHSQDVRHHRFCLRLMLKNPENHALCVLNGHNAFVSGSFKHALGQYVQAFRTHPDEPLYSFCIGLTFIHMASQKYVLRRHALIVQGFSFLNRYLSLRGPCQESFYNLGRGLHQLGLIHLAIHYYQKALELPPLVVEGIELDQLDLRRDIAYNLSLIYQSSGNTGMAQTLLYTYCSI
inactive: lapatinib -0.043 | pictilisib -0.051 | crizotinib -0.093 | [1] -0.108 | duvelisib 0.017 | gandotinib -0.037 | tozasertib 0.009 | doramapimod 0.012 | bafetinib -0.045 | [2] 0.084 | nilotinib 0.035 | [3] 0.052 | dasatinib 0.008 | [4] -0.026 | [5] 0.009 | quisinostat -0.134 | tipifarnib -0.057 | [6] 0.031 | [7] 0.009 | [8] -0.084

KCTD20 (UniProt Q7Z5Y7)
Sequence of UniProt Q7Z5Y7 (Q7Z5Y7 whole entry, looked up): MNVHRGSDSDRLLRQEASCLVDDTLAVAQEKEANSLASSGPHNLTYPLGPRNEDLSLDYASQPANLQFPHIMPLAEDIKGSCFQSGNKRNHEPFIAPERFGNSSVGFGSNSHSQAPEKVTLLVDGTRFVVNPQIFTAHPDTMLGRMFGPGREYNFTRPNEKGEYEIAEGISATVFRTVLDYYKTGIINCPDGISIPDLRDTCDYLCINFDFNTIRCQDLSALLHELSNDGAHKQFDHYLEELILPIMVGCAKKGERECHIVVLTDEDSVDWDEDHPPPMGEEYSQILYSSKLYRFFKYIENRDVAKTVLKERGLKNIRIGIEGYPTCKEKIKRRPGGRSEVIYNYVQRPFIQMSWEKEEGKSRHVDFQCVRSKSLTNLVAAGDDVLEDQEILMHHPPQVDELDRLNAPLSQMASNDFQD
inactive: lapatinib -0.064 | pictilisib 0.039 | crizotinib -0.077 | [1] 0.006 | duvelisib -0.082 | gandotinib 0.006 | tozasertib -0.119 | doramapimod -0.01 | bafetinib 0.007 | [2] -0.005 | nilotinib 0.054 | [3] -0.021 | dasatinib -0.096 | [4] 0.074 | [5] 0.039 | quisinostat -0.138 | tipifarnib -0.028 | [6] 0.109 | [7] 0.089 | [8] -0.007

HNRNPD isoform 3 (UniProt Q14103)
Sequence of UniProt Q14103 (Q14103 whole entry, looked up): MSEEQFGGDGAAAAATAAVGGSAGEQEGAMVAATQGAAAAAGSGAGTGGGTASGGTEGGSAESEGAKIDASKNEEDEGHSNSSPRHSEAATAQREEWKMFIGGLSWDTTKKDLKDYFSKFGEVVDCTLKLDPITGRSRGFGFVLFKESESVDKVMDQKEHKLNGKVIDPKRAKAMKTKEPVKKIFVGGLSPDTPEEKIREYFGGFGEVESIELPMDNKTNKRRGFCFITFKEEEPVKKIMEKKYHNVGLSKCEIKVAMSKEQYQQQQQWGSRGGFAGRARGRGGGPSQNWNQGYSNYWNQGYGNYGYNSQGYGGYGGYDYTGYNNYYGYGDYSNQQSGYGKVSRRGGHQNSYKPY
inactive: lapatinib -0.062 | pictilisib 0.126 | crizotinib -0.07 | [1] -0.08 | duvelisib 0.043 | gandotinib 0.094 | tozasertib -0.078 | doramapimod 0.045 | bafetinib 0.166 | [2] 0.033 | nilotinib 0.012 | [3] -0.073 | dasatinib 0.017 | [4] 0.017 | [5] 0.065 | quisinostat 0.005 | tipifarnib -0.002 | [6] 0.021 | [7] 0.028 | [8] -0.033

From the supplement of paper PMC10849652
